Measured values reported in PubChem BioAssay AID620 (Sanford-Burnham Center for Chemical Genomics, 2007).
Screen size: about 87,000 compounds; about 360 (0.41%) were called active. Cut-off read from the data, not from the text of the source: active = cytotoxicity above about 50%; inactive = the rest. This excerpt belongs to a sample that is enriched for actives.

Experiment: HT1080 cell viability loss – fluorescence readout (AID 620);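 note: cells exposed to compound overnight then 4 h with Alamar Blue; 0% = vehicle DMSO and 100% = killing control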
Settings: at 10 µM, active compounds read high

| SMILES | cytotoxicity |
| --- | --- |
| Cn1c(/C=C/c2ccc([N+](=O)[O-])o2)nc2ccccc2c1=O | 85.1% (active) |
| CCOC(=O)C1Cc2ccccc2CN1 (stereo not drawn) | -7.6% (inactive) |
| CCOc1ccccc1NC(=O)CSc1nnnn1-c1ccccc1 | 7.2% (inactive) |
| COc1ccc2nc(-c3cccc(N)c3)[nH]c2c1 | 33.4% (inactive) |
| CCCCS(=O)(=O)/C=C\C1C2C=CC(C2)C1S(=O)(=O)CCCC (stereo not drawn) | -14.4% (inactive) |
| Cc1cc(C(=O)COc2cccc(-n3cnnn3)c2)c(C)n1-c1ccccc1 | 27% (inactive) |
| COC(=O)C(NC(=O)c1ccco1)(Nc1nc(C2CC2)cs1)C(F)(F)F (stereo not drawn) | 1.9% (inactive) |
| CCC1=Nc2cc(C(=O)NCCCOC)ccc2Sc2ccccc21 | 68.1% (active) |
| CC(=O)N(Cc1ccc(F)cc1)C1=C(NCc2ccccc2)C(=O)c2ccccc2C1=O | 92.6% (active) |
| COc1ccc(Cl)cc1N(CC(=O)Nc1ccccc1C(=O)NCc1ccco1)S(C)(=O)=O | 4.2% (inactive) |
| CCOC(=O)Nc1cccc(Nc2ccccc2)c1 | -3.2% (inactive) |
| CCOC(=O)c1c(C)oc2c(F)c(F)c(F)c(F)c2c1=O | 96.5% (active) |
| CCOC(=O)c1[nH]c(C)c(C(=O)Nc2cccc(Cl)c2C)c1C | 33.8% (inactive) |
| COC(=O)c1cc2ccsc2n1Cc1nc(-c2ccc(OC)cc2)oc1C | -11.4% (inactive) |
| COc1cc(C2C(C#N)=C(N)Oc3cc(C)oc(=O)c32)cc2c1OCO2 (stereo not drawn) | -1.5% (inactive) |
| COc1ccccc1NC1=NC(c2ccc(Cl)cc2)N=C(N)N1 (stereo not drawn) | 60.5% (active) |
| O=C(c1ccco1)N1CCN(C(=O)N2c3ccccc3Sc3ccccc32)CC1 | 60.9% (active) |
| COc1ccc(O)c(C(=O)c2cc(C#N)c(=O)n(CCN3CCOCC3)c2)c1 | 7% (inactive) |
| CCOC(=O)N1CCN(C(=O)c2ccc3c(c2)sc2nc(-c4ccccc4)cn23)CC1 | 0.3% (inactive) |
| Cc1ccc2[nH]c(C(=O)O)c(-c3ccccc3)c2c1 | -8.4% (inactive) |
| CCn1ncc(Br)c1C(=O)Nc1ccc(F)cc1F | 2.8% (inactive) |

| SMILES | cytotoxicity |
| --- | --- |
| COCCCNC(=O)Cn1cc2c(n1)CCC(C)C2 (stereo not drawn) | -3.5% (inactive) |
| COC(=O)c1ccc(NC(=O)CSc2nc3cccnc3n2C)cc1 | -2.4% (inactive) |
| CCCCCCCC(=O)OCC(O)CO (stereo not drawn) | -0.9% (inactive) |
| COc1cccc(-n2nnnc2SCC(=O)NC2CCCC2)c1 | -4.7% (inactive) |
| CCOc1ccc(-c2cnc(SCC(N)=O)nc2N)cc1 | 3.8% (inactive) |
| COc1cccc2sc(Nc3nnc(-c4ccccc4Cl)o3)nc12 | -3.2% (inactive) |
| CCOC(=O)N1CCC(NC(=O)C2CCCN(S(=O)(=O)c3ccc4c(c3)oc(=O)n4C)C2)CC1 (stereo not drawn) | -2.4% (inactive) |
| COc1ccc(C(=O)n2c(-c3ccco3)nc3ccccc32)cc1 | 56.2% (active) |
| O=C(COc1ccc(S(=O)(=O)Nc2ccccc2)cc1)N1CCOCC1 | -4.7% (inactive) |
| O=C(Nc1ccc(CN2CCOCC2)cc1)c1cc2ccccc2o1 | 8.9% (inactive) |
| CCCNC(=O)C1CN(S(=O)(=O)c2ccccc2)CCN1S(=O)(=O)c1ccccc1 (stereo not drawn) | 3.1% (inactive) |
| COc1ccc(CCN(C)C(=O)N2CCOCC2)cc1OC | -5.8% (inactive) |
| COc1ccc(-c2cnc3nc[nH]c(=O)c3n2)cc1 | -12.3% (inactive) |
| O=C(CCn1cccc1)Nc1ccccc1F | -5.1% (inactive) |
| Cc1cc(NC(=O)COC(=O)c2cccc(S(=O)(=O)N3CCOCC3)c2)no1 | 8.4% (inactive) |
| CN(C)c1ccc(C(=O)c2ccccc2)cc1 | -16.8% (inactive) |
| CCOC(=O)c1csc(NC(=O)C2CCCCC2)n1 | -6.3% (inactive) |
| COn1c(=O)c(-c2cccs2)[n+]([O-])c2ccccc21 | -15.3% (inactive) |
| COc1cc(C2C(C#N)=C(C)NC3=C2C(=O)CC(C)(C)C3)cc(OC)c1O (stereo not drawn) | -2.1% (inactive) |
| CC1=CC(C)(C)N(S(=O)(=O)c2ccc(C)cc2)c2ccccc21 | 64.3% (active) |
| Cc1[nH]c(=O)[nH]c(=O)c1S(=O)(=O)N1c2ccc(F)cc2CCC1C (stereo not drawn) | -0.4% (inactive) |

| SMILES | cytotoxicity |
| --- | --- |
| NC(=O)c1nsc(C(=O)N(CC(=O)NCc2ccc3c(c2)OCO3)C2CCCCC2)c1N | -0.4% (inactive) |
| COc1ccc(CC2C(=O)OC(C)(C)OC2=O)cc1 | -9.2% (inactive) |
| Cc1ccnc(NS(=O)(=O)c2ccc(Oc3ccccc3)cc2)c1 | 7.3% (inactive) |
| Cn1nc(-c2ccccc2)c(-c2nc(-c3cccc(C(F)(F)F)c3)no2)c1Cl | 6.9% (inactive) |
| CC(C)OC(=O)c1cccnc1SCc1cc(=O)n2ccccc2n1 | -0.4% (inactive) |
| CN(C)c1ccc2c(c1)OC(N)=C(C#N)C2c1cccc(F)c1 (stereo not drawn) | 56% (active) |
| CC(=O)Nc1ccc(NC(=O)Cn2c(CC(=O)N3CCCC3)nc3ccccc32)cc1 | -27.7% (inactive) |
| CCOc1cccc(N2C(=O)CC(N3CCC(C(N)=O)(N4CCCCC4)CC3)C2=O)c1 (stereo not drawn) | -6.9% (inactive) |
| COCc1cc(C)nc(SCC(=O)Nc2cccc(C)c2C)c1C#N | -2% (inactive) |
| Cc1occc1C(=O)Nc1ccc2c(c1)OCCO2 | 11.2% (inactive) |
| Cc1cc(C)c(C)c(S(=O)(=O)NCc2ccco2)c1C | 24.4% (inactive) |
| Cc1cc(C)c2nc(SCC(=O)N3CCCCC3)c(C#N)cc2c1 | -0.9% (inactive) |
| c1ccc(-c2nnc(-c3ccccn3)nc2NC2CCCCC2)cc1 | 50.7% (active) |
| Cc1cccc(N2CCN(C(=O)c3ccc(Cl)c(S(=O)(=O)NCc4ccco4)c3)CC2)c1C | 26.2% (inactive) |
| O=C(CSc1nnc(-c2cccs2)n1Cc1ccco1)Nc1ccc2c(c1)OCO2 | 1.2% (inactive) |
| Cc1cccc(-c2noc(CCC(=O)NCc3ccco3)n2)c1 | 7.3% (inactive) |
| COc1ccc(OC)c(S(=O)(=O)N2c3ccccc3CC2C)c1 (stereo not drawn) | 10.1% (inactive) |
| CN1CC=C2C(C#N)=C(N)C(C#N)(C#N)[C@H](c3ccoc3)[C@H]2C1 | -7.5% (inactive) |
| CC(=O)c1c(C)[nH]c(C(=O)N2CCN(c3ccc(F)cc3)CC2)c1C | -1.4% (inactive) |
| CCSc1nnc(NC(=O)c2ccc(Br)s2)s1 | 68.3% (active) |
| Cc1cc(N2CCCC2=O)cc(C)c1S(=O)(=O)NCCOc1ccccc1 | 0.6% (inactive) |
